NPC1 prom act: qHTS Assay for NPC1 Promoter Activators; 320,000 compounds, 2.4% hits; Huh7 NPC1 promoter luciferase reporter, 24 h; Potency, µM (doses to about 9.22 µM), usual class: activators; further: nearly all actives have a fitted effect of over 60% in size
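Luminescence from an NPC1 promoter-driven luciferase reporter in stably transfected Huh7 cells was measured after 24 h compound treatment at 37 °C, followed by 10 min ambient incubation with luciferase detection reagent.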
ELG1 genotoxic: qHTS screen for small molecules that induce genotoxicity in human embryonic kidney (HEK293T) cells expressing luciferase-tagged ELG1; HEK293T ELG1-luciferase reporter, luminescence, 16 h; 330,000 compounds, 1.3% hits; Potency, µM (top dose mostly 46 µM), hits mostly activators; further: nearly all actives have a fitted effect of over 60% in size
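Cells (2,000/well) expressing the ELG1-luciferase fusion are dosed by pin tool and kept 16 hr at 37 °C, 5% CO2. Signal comes from ONE-Glo luciferase reagent after 30 min at room temperature.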
KinaseGlo FLuc: Counterscreen for Luciferase (Kinase-Glo TM) Inhibition; Kinase-Glo luciferase, ATP luminescence, 8 min; Potency, µM (titrated, usually from 38.3 µM), most hits filed as inhibitors; 200,000 compounds, 0.28% hits; further: nearly all actives have a fitted effect of over 60% in size
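Inhibition of Kinase-Glo luciferase light generation was assessed at 10 uM ATP in pH 7.2 imidazole buffer, with luminescence measured after eight minutes at ambient temperature.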
SMN2 splice up: qHTS Assay for Enhancers of SMN2 Splice Variant Expression | HEK293 SMN2-luciferase splicing reporter, luminescence, 30-36 h | Potency, µM (top dose mostly 46.1 µM), usual class: activators | 210,000 compounds, 2.8% hits | AID 1458, 2008; further: nearly all actives have a fitted effect of over 55% in size
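HEK293 cells carry an SMN2 minigene-luciferase reporter in which exon 7 inclusion puts luciferase in frame. Cells were seeded at 2000 cells/well, attached for 10-12 hours, then exposed to compounds for 30-36 hours at 37C before ONE-Glo luminescence.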
FLuc counter: qHTS profiling assay for firefly luciferase inhibitor/activator using purifed enzyme and Km concentrations of substrates (counterscreen for miR-21 project); Luciferin 4-monooxygenase (Photinus pyralis), P08659; purified FLuc, Km substrates, luminescence inhibition; Potency, µM (series often up to 57.5 µM), usual class: inhibitors; 360,000 compounds, 6.9% hits; AID 588342, 2011; further: nearly all actives have a fitted effect of over 55% in size
Target sequence (P08659 whole entry, looked up): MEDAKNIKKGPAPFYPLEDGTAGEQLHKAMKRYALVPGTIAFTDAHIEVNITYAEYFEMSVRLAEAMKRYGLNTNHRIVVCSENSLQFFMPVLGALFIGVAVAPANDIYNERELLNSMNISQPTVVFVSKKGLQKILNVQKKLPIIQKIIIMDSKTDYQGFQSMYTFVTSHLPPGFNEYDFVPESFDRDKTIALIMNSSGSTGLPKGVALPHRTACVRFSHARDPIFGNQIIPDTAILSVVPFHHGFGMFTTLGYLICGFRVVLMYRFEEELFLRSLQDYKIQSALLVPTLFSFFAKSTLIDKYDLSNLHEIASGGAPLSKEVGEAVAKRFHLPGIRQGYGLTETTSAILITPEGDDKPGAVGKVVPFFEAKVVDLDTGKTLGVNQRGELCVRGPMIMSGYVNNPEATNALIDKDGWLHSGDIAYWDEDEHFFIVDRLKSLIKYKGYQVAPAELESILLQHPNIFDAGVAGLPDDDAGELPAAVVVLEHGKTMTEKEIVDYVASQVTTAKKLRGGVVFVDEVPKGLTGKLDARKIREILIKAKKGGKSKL
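Purified P. pyralis luciferase (10nM final) with 10uM D-luciferin and 10uM ATP (Km levels) in 50mM Tris acetate pH 7.5, 10mM Mg acetate, 0.01% Tween-20, 0.05% BSA; qHTS 6-point titration, ~60 µM downward; luminescence read.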
Rab9 promoter act: qHTS Assay for Rab9 Promoter Activators; AID 485297, 2010; Potency, µM (top dose mostly 9.22 µM), hits mostly activators; Huh7 Rab9 promoter-luciferase reporter, luminescence, 24 h; 320,000 compounds, 2.8% hits; further: nearly all actives have a fitted effect of over 60% in size
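Luminescence read-out: Huh7 cells stably expressing Rab9-luciferase, treated 24 h with compound at 37 °C, then lysed with luciferase reagent for 10 min at ambient before reading.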
Hits are given with their value; n = inactive; u = inconclusive; x = no result shown; [ ] = dose if it differs, or a comment. Hits are enriched below; roughly 7.4% of the tested compounds scored in any of these assays. The call rests on the fitted dose curve; in most records, active means well fitted curve in the direction sought with a large enough effect; inconclusive means small, poorly fitted or top-dose-only effect, or another doubt; inactive means no such curve, though single readings can be large; an effect the other way counts as inactive or inconclusive.

SMILES	NPC1 prom act	ELG1 genotoxic	KinaseGlo FLuc	SMN2 splice up	FLuc counter	Rab9 promoter act
COCCN=C1NN=C(c2ccc(NC(C)=O)cc2)CS1	n	n	n	n	n	n
Cc1csc(NC(=O)CSc2nnc(NC(=O)COc3ccccc3)s2)n1	n	n	n	n	2.1µM	n
COc1ccccc1NC(=S)NNC(=O)c1c(Cl)c(C)nn1C	n	n	n	n	15µM	n
CCOc1ccc(C(=O)N2CCC(c3nnc(-c4ccccc4OC)o3)CC2)cc1	x	x	x	n	n	x
CC(=O)Nc1c(C(=O)Nc2ccccc2F)oc2ccccc12	x	x	x	n	n	x
CCOc1ccccc1OCCCCOc1ccccc1F	n	n	n	n	n	n
CCOC(=O)c1c(C)[nH]c(C(=O)CSc2nccc(C)n2)c1C	2.8µM	u	n	8.9µM	u	2.8µM
CSc1ccccc1OCc1cc(C(=O)N[C@H]2CCCCNC2=O)no1	2.8µM	u	x	x	11µM	3.5µM
COc1ccccc1C(=O)NNC(=O)c1ccccc1Br	n	n	x	x	u	n
O=C(CCNC(=O)c1ccccc1Cl)NCCCSc1ccccc1	n	n	x	x	n	n
CC(=O)Nc1ccc(/C=C/c2ccc3c([N+](=O)[O-])cccc3n2)cc1	u	u	n	u	u	1.1µM
CCOc1ccc(/C=N/Nc2ccccn2)cc1	1.3µM	2.3µM	10µM	1.6µM	1.2µM	0.5µM
COc1ccc(-c2nnc(SCC(=O)Nc3cc(C)on3)o2)cc1	n	n	n	20µM	n	n
COCCCn1c(SCC(=O)Nc2ccc(C)cc2)nc2ccccc2c1=O	n	n	n	x	24µM	n
CN(C)c1ccc(-c2nnc(SCC3CCCO3)n2C)cc1 (stereo not drawn)	u	u	n	x	u	3.16µM
COc1ccc(C(=O)Nc2ccccc2C(=O)Nc2ccccn2)cc1	u	n	x	x	6µM	u
COc1ccc(Cc2nc(-c3ccncc3)no2)cc1	n	n	n	x	u	n
Brc1ccccc1OCCCOc1cccc2cccnc12	u	u	x	x	10.7µM	3.98µM
C/C=C\C=C/C(=O)Nc1cccc(C2=NOC3(C2)C[C@@H](C(N)=O)N(C(=O)C2(C)CC2)C3)c1 (stereo partly drawn)	n	n	x	x	15µM	n
COc1ccc2c(=O)cc(CO)oc2c1	x	n	x	x	x	x
O=C(Nc1ccncc1)Nc1cccc(Cl)c1	n	n	x	x	u	n
CN(C(=O)c1cccnc1)c1nnc(-c2cnccn2)s1	n	n	n	n	u	n
CCC(C)NC(=O)C1=CC(c2ccc3c(c2)OCO3)=NS(=O)(=O)N1C (stereo not drawn)	x	x	x	x	n	x
COc1ccc(-c2nc3ccc(C)cn3c2NCc2ccc3c(c2)OCO3)cc1	n	n	n	n	13µM	u
C=CCNC(=S)Nc1sc2c(c1C#N)CCCC2	n	n	n	n	21µM	n
SMILES	NPC1 prom act	ELG1 genotoxic	KinaseGlo FLuc	SMN2 splice up	FLuc counter	Rab9 promoter act
Cc1ccccc1Nc1c(-c2ccncc2)nc2ccc(Br)cn12	n	n	n	13µM	n	n
Cc1ccc(/C=N/c2sc3c(c2C#N)CCC3)o1	n	u	11.2µM	n	1.35µM	n
O=C(NCCn1ccc2ccccc21)c1ccc(Cl)cc1	x	x	x	13µM	21µM	x
Cc1ccc(-c2cc(C(=O)N/N=C/C=C/c3ccccc3)n[nH]2)s1	n	n	n	n	9.5µM	n
Cc1ccc(-c2nnc(NC(=O)c3c(F)cccc3Cl)s2)cc1	n	n	x	x	n	n
CC(C)=C(C#N)c1nc2ccccc2s1	n	n	n	n	n	n
Cc1ccc(S(=O)(=O)c2cn(Cc3ccccc3F)c3cc4c(cc3c2=O)OCO4)cc1	x	x	x	n	n	x
COC(=O)CNc1c(-c2ccccc2)nc2ccc(Br)cn12	u	u	n	n	7.6µM	u
O=C(NCCNC(=O)c1ccc(-c2ccc(Cl)c(Cl)c2)o1)c1cnccn1	n	n	x	x	15µM	n
